The nature of assay [1]: Viability qHTS for spleen associated tyrosine kinase inhibitor (SYKi) drug resistant MV4-11 cells (AID 1963824). Further: nearly all actives have a fitted effect of over 35% in size. In outline: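 CellTiter-Glo luminescence, read 10 min after reagent addition, reports viability after a 72 hr compound exposure. Cells are an MV4-11 line made resistant to SYK inhibition, seeded at 500 per well onto compound-containing plates.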
On the technique in general: Quantitative high-throughput screening tests each substance at several concentrations.

Assay [2] in a line: Viability qHTS for spleen associated tyrosine kinase inhibitor (SYKi) naive MV4-11 cells (AID 1963823). Further: nearly all actives have a fitted effect of over 40% in size. In outline: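 CellTiter-Glo luminescence, 10 min room-temperature incubation, gave viability. Cells: naive MV4-11 (500/well), treated 72 hr at 37 C, 5% CO2.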
The nature of assay [3]: Cellular viability qHTS for adrenocortical cancer (ACC) cell line NCI-H295R (AID 1963990). Further: nearly all actives have a fitted effect of over 60% in size. In a few lines:
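Adrenocortical carcinoma cells, suspended at 300 000 cells/mL in serum-free DMEM plus ITS, rested overnight before pin transfer of compound. After two days' incubation, ATP-dependent luminescence was recorded and curve-fitted.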

Values joined by “and” are separate entries in the source; they are usually repeats but may differ in a detail not shown here. Equal values may be shown once. Inconclusive results are not listed. Active and inactive are the calls of the source. The call rests on the fitted dose curve; in most records, active means well fitted curve in the direction sought with a large enough effect; inconclusive means small, poorly fitted or top-dose-only effect, or another doubt; inactive means no such curve, though single readings can be large; an effect the other way counts as inactive or inconclusive.

From PubChem BioAssay (NCATS) come the findings set out here.
Potency means the concentration at half of the fitted maximal effect.

`CCN(Cc1cc(Nc2nc(C)cn3c(-c4cn[nH]c4)cnc23)sn1)C(C)(C)CO`: the Potency in assay [1] was 0.0082 µM (active).

Take `COc1ccc(NS(=O)(=O)c2sc3ccc(Cl)cc3c2C)cc1N1CCNCC1`: in assay [1], the Potency is 14.6 µM (active).

As for `CNC(=O)[C@@H](NC(=O)[C@H](CC(C)C)[C@H](O)C(=O)NO)C(C)(C)C`, the Potency in assay [2] is 13.2 µM (active). For the same compound, the Potency result in assay [3] is “inactive”.

`Cc1ncc(CSSCc2cnc(C)c(O)c2CO)c(CO)c1O`: the Potency entry in assay [2] and in assay [3] was “inactive” in each case.

`CC[C@H]1OC(=O)[C@H](C)[C@@H](O[C@H]2C[C@@](C)(OC)[C@@H](O)[C@H](C)O2)[C@H](C)[C@@H](O[C@@H]2O[C@H](C)C[C@H](N(C)C)[C@H]2O)[C@](C)(O)C[C@@H](C)C(=O)[C@H](C)[C@@H](O)[C@]1(C)O`: the Potency entry in assay [2] and in assay [3] was “inactive” throughout.

As for `O=C1OC2(c3ccccc31)c1cc(I)c(O)c(I)c1Oc1c2cc(I)c(O)c1I`, the Potency result in assay [2] and in assay [3] was “inactive” in each case.

Regarding `Cc1[nH]c(/C=C2\C(=O)Nc3ccc(F)cc32)c(C)c1C(=O)NCCN1CCCC1`, the Potency in assay [2] is 51.7 nM (active) and 14.4 nM (active); in assay [3], 10.1 µM (active).

Consider `Nc1ccc(C(=O)O)c(O)c1`, for which the Potency entry in assay [2] and in assay [3] was “inactive” each time.

`c1ccc(CNCc2ccc(CN3CCCNCCNCCCNCC3)cc2)nc1`: the Potency entry in assay [2] and in assay [3] was “inactive” throughout.

As to `CN(C)CCCOc1ccc(-c2ccc3ncc4c(c3c2)n(C2CCOCC2)c(=O)n4C)cn1`, the Potency in assay [2] is 1.15 µM (active); in assay [3], 1.8 µM (active).

Consider `COc1ccc(/C=C/C(N)=O)cc1OC`, for which the Potency entry in assay [1] was “inactive”.

Regarding `CC(C)(C)C1CCC(CC2=C(O)c3ccccc3C(=O)C2=O)CC1` (centres undefined), the Potency result in assay [2] and in assay [3] was “inactive” in each case.

On to `COC(=O)c1ccc([C@H]2c3[nH]c4ccccc4c3C[C@H](C(=O)OC)N2C(=O)CCl)cc1`, for which the Potency was 0.235 µM (active) in assay [2] and 0.0891 µM (active) in assay [3].

Take `COc1ccc2c(c1)C(c1ccc(F)cc1)=C(CN1CCCC1)CO2`: the Potency in assay [1] is 20.9 µM (active).

For `CCCCC(CC)CN=C(N)NC(N)=NCCCCCCN=C(N)NC(N)=NCC(CC)CCCC` (centres undefined), the Potency in assay [1] is 2.66 µM (active).

For `C=C(C)C(=O)OC1C(OC(C)=O)/C(C=O)=C\CC/C(CO)=C/C2OC(=O)C(=C)C21` (centres undefined), in assay [1], the Potency was 2 µM (active).

For `Cc1c[nH]c(/C=C2\C(=O)Nc3ccccc32)c1CCC(=O)O`, the Potency in assay [2] was 0.468 µM (active). Besides, the Potency entry in assay [3] is “inactive”.

Regarding `Cc1ccc(S(=O)(=O)NC(=O)NC2CCCCCCC2)cc1`, the Potency entry in assay [2] and in assay [3] was “inactive” in each case.

For `Cc1sc2c(c1C)C(c1ccc(Cl)cc1)=N[C@@H](CC(=O)Nc1ccc(OCCOCCOCCOCCNc3cccc4c3C(=O)N(C3CCC(=O)NC3=O)C4=O)cc1)c1nnc(C)n1-2` (some centres undefined), the Potency result in assay [2] is “inactive”. Besides, the Potency in assay [3] was 3.98 µM (active).

As for `CN(C)CC/C=C1\c2ccccc2Sc2ccc(Cl)cc21`, the Potency in assay [1] was 15 µM (active).

Turning to `COc1cc2c(cc1OCCCN1CCCC1)N=C(N)C21CCC1`, the Potency result in assay [2] and in assay [3] was “inactive” in each case.

For the compound `CCCCNc1ccc(C(=O)OCCOCCOCCOCCOCCOCCOCCOCCOCCOC)cc1`, in assay [2], the Potency is 10.6 µM (active). The Potency result in assay [3] is “inactive”.

For the compound `C=C1CC2C3(C)C(O)CC(=O)C(C)(C)C3C(O)C(OC(C)=O)C2(C)C2C(=O)OC(C)(C(=O)OC)C(=O)C12C` (centres undefined), the Potency in assay [1] was 6.32 µM (active).

Take `Cc1c(-c2ccc(-c3ccccc3F)cc2)nc2ccc(F)cc2c1C(=O)O`: the Potency in assay [2] is 0.148 µM (active). For the same compound, in assay [3], the Potency entry is “inactive”.

In the case of `C/C=C1\[C@H](O[C@@H]2O[C@H](CO)[C@@H](O)[C@H](O)[C@H]2O)OC=C2C(=O)OCCc3ccc(O)c(c3)Oc3ccc(cc3)CCOC(=O)C[C@H]21`, in assay [1], the Potency was 3.85 µM (active).

In the case of `O=C1CN(/N=C/c2ccc([N+](=O)[O-])o2)C(=O)N1`, the Potency entry in assay [2] is “inactive”. The Potency in assay [3] was 18.4 µM (active).

For `COc1c2cc(c(O)c1OC)CCCCC(O)CCc1ccc(O)c-2c1` (centres undefined), in assay [1], the Potency is 14.3 µM (active).

For `c1ccc2c(c1)CCc1ccccc1N2`, the Potency result in assay [2] and in assay [3] was “inactive” in each case.

`COc1cccc(NCCC2(c3ccccc3)CC(C)(C)OC(C)(C)C2)c1`: the Potency entry in assay [1] is “inactive”.

As for `C=C1C(=O)O[C@@H]2C3C(=C(C)[C@@H](O)[C@@H](OC(=O)/C(=C/C)COC(C)=O)[C@@H]12)C(=O)[C@H]1O[C@@]31C` (some centres undefined), in assay [1], the Potency is 3.55 µM (active).

With `Cc1cc(OCCCS(C)(=O)=O)cc(C)c1-c1cccc(COc2ccc(C3=CC(=O)NS3=O)cc2)c1` (centres undefined), in assay [1], the Potency was 5.17 µM (active).
